# Data taken from PubChem BioAssay AID686979 (National Center for Advancing Translational Sciences (NCATS), 2013).
# Several values for one entry are separate records, joined by “and”; a condition that tells them apart may be missing. Equal entries are not always repeated. Hit rate of the full screen: of about 420,000 compounds, about 50,000 (12%) were called active. Not shown: some 26% with an inconclusive outcome. The sample holds actives, similar compounds and a random draw of the others, so the mix is not that of the screen. The call rests on the fitted dose curve; in most records, active means well fitted inhibition curve with a large enough effect; inconclusive means small, poorly fitted or top-dose-only effect; inactive means flat fitted curve, though single readings scatter. Some compounds were tested as several samples or in several runs, with calls that do not always agree.
# Assay: qHTS for Inhibitors of human tyrosyl-DNA phosphodiesterase 1 (TDP1): qHTS in cells in presence of CPT; further: nearly all actives have a fitted effect of over 55% in size
# Details: chicken DT40 Tdp1-/-;hTDP1 cells + 20 nM CPT, ATP luminescence, 48 h; series mostly up to 46.2 µM; activity change, negative = growth inhibition: at the top concentration
# From the text: Human tyrosyl-DNA phosphodiesterase 1 (TDP1) is a novel repair gene, and we propose to use it as a new target for anticancer drug development. TDP1 is not an essential protein, but under treatment with topoisomerase I poison (camptothecin: CPT), TDP1 works as a critical factor for cell survival. To directly identify novel TDP1 inhibitors active in a cellular environment, we have knocked-out the Tdp1 gene in chicken DT40 cells (Tdp1-/-) and generated a complemented counterpart cells that contains a stable transfection of the human TDP1 gene (Tdp1-/-;hTDP1 cells). For the primary screen, Tdp1-/-;hTDP1 cells will be exposed to small molecules in the presence or absence of CPT, and their growth kinetics will be evaluated after 48 hours by measuring ATP activity. […] The hit compounds will then be evaluated in the presence or absence of CPT using Tdp1-/- cells. […] In tertiary assays, biochemical gel-based assays will be used to assess whether the hit compounds specifically target TDP1. To this end, we have screened this cell line against the MLSMR in two primary screens. In one screen we add CPT and in the other we screen in the absence of CPT; this AID represents the screen where CPT was present. NIH Chemical Genomics Center [NCGC] NIH Molecular Libraries Probe Centers Network [MLPCN] MLPCN Grant: MH095538 Assay Submitter (PI): Yves Pommier, NCI
# DT40-hTDP1 cells with 20 nM Camptothecin (add 20 microL of 1 mM CPT stock in 1 L of cell culture medium) were dispensed at 400 cells/5microL/well in tissue culture treated 1536-well white wall/solid bottom assay plates (Greiner Bio-One North America, NC, U.S.A.) using a Multidrop Combi 8 channel dispenser (Thermo Fisher, Waltham, MA, USA). 23 nL compounds and controls were transferred using the pin tool (Kalypsys, San Diego, CA, USA) to the assay plates. The assay plates were then incubated at 37 masculineC for a minimum 48 hr. Three microL of Cell Titer Glo solution was added to the plates and incubated at RT in dark for 30 min. Luminescence was read using ViewLux (Perkin Elmer) with 1 sec exposure slow speed, high gain and 2x binning.
# On the % scale 0 is the no-effect control and ±100 the full control effect; potency means the concentration at half of the fitted maximal effect.
SMILES,"activity change, negative = growth inhibition",Potency
O=C(CC1SC(=Nc2ccccc2F)N(CCN2CCOCC2)C1=O)Nc1ccc(F)cc1F (configuration not stated),-10.2% (inactive),
O=c1[nH]oc(O)c1-c1ncc(C(F)(F)F)cc1Cl,7.03% (inactive),
CCOC(=O)c1cccc(NC(=O)CCc2c(C)nc3ncnn3c2C)c1,3.12% (inactive),
COC(=O)C1=C(C(=O)OC)C2(OC1c1ccc(Br)cc1)C(=O)c1ccccc1C2=O (configuration not stated),-7.41% (inactive),
Cc1ccc(N2C(=O)CC(Nc3cccc4ccccc34)C2=O)cc1 (configuration not stated),6.75% (inactive),
COCCCN(C(=O)CSCc1ccc(C)cc1)c1c(N)n(Cc2ccccc2)c(=O)[nH]c1=O,-1.77% (inactive),
C=CCn1c(=N)n(CC(O)COc2ccc(OC)cc2)c2ccccc21 (configuration not stated),,16.4 µM (active)
CCCc1nc(N2CCN(C)CC2)c2sc(=S)n(-c3ccccc3)c2n1,,18.4 µM (active)
Fc1ccccc1C(c1nnnn1Cc1ccc2c(c1)OCO2)N1CCN(Cc2ccccc2)CC1 (configuration not stated),,14.6 µM (active)
O=C1CN(C(=O)COC(=O)/C=C/c2ccc(F)cc2)c2ccccc2N1,18% (inactive),
CCCCC(=O)Nc1nnc(S(=O)(=O)N(C)Cc2ccco2)s1,-2.86% (inactive),
O=Nc1c(O)cc(O)c2ccccc12,2.19% (inactive),
Cc1cccc(C(=O)NC(=S)N(C)C2CCCCC2)c1,,29.1 µM (active)
O=C(NCCN1CCOCC1)c1cccc(S(=O)(=O)Nc2ccc(F)cc2)c1,-5.32% (inactive),
CCCCCCSc1ccc([C@@H]2[C@@H]3C(=O)N(CC)C(=O)[C@@H]3[C@]3(C(=O)OC)CCCCN23)cc1OC,,20.6 µM (active)
COc1ccc(N2CCN(C(=O)[C@@H](NC(=O)c3cc(OC)cc(OC)c3)C(C)C)CC2)cc1,,14.6 µM (active)
O=C(CCC1CCCC1)N=C1SC2CS(=O)(=O)CC2N1Cc1ccccc1 (configuration not stated),-18.1% (inactive),
CS(=O)(=O)c1ccc(Cl)c(NC(=O)COC(=O)c2ncc(Cl)c(Cl)c2Cl)c1,0.632% (inactive),
Cc1ccc(S(=O)(=O)N2CCOCC2)cc1NC(=O)COC(=O)c1cnccn1,-0.832% (inactive),
COc1ccccc1CNC(=O)CCn1c(=O)sc2ccccc21,-4.97% (inactive),
O=[N+]([O-])c1ccc(N2CCOCC2)cc1,-4.01% (inactive),
COc1cccc(C(=O)N2CCC(n3nccc3NC(=O)C3CCOC3)CC2)c1 (configuration not stated),5.06% (inactive),
COc1ccccc1NC(=O)C1CCCN(c2cc(C)nc3ncnn23)C1 (configuration not stated),-28.8% (inactive),
CCCC[C@@H]1CN=C(N)N1CCc1cccc(F)c1,,9.2 µM (active)
COc1ccccc1N1CCC(N2CCN(CC(C)(C)C)C(CCO)C2)CC1 (configuration not stated),-28.9% (inactive),
Cc1cc(Cl)ccc1OCc1nc(-c2ccncc2)no1,-25.7% (inactive),

SMILES,"activity change, negative = growth inhibition",Potency
CS(=O)(=O)N1CCN(C(=O)CSc2ccccc2)CC1,24.3% (inactive),
COc1ccc(OCC(O)CN(C)C(=O)C(C)Oc2ccccc2)cc1 (configuration not stated),-25.8% (inactive),
COc1ccccc1OCC(=O)Nc1c2c(nn1-c1ccc(F)cc1)CS(=O)(=O)C2,-5.24% (inactive),
COc1ccc(C(=O)CSc2nccc(=O)[nH]2)cc1,-10.5% (inactive),
O=C(N[C@H]1C/C=C\C(c2ccc(F)cc2)N(Cc2ccccc2)C(=O)C1)OCC1c2ccccc2-c2ccccc21 (some centres not stated),,18.4 µM (active)
O=C1Nc2ccc(Br)cc2/C1=N/N=C/C1=C(N2CCOCC2)C(=C\c2ccccc2)/CC1,,16.4 µM (active)
NNC(=O)c1ccc(COCC(F)(F)C(F)F)cc1,-3.54% (inactive),
O=C(Nc1nonc1-c1ccc(Cl)cc1)c1ccco1,-16.8% (inactive),
CCNc1nc(NCC)nc(N/N=C/c2ccc(O)c(OC)c2)n1,-23% (inactive),
CN1CCN(c2ccc(S(=O)(=O)N3CCCCC3)cc2NC(=O)Cc2ccccc2F)CC1,-7.49% (inactive),
COc1ccccc1-c1nc(C#N)c(N2CCC(C(N)=O)CC2)o1,-18.9% (inactive),
CCOC(=O)C(C)n1cnc2c(nnn2-c2cccc(OC)c2)c1=O (configuration not stated),-3.77% (inactive),
CC(C)CCNC(=O)c1[nH]c(C(F)(F)F)nc1-c1ccccc1,-24.5% (inactive),
CCOc1ccc(NC(=O)CC(Cc2ccc(Cl)cc2)C(=O)O)cc1 (configuration not stated),11.1% (inactive),
COc1ccccc1NC(=O)CCC(=O)OC(C)C(=O)c1ccccc1 (configuration not stated),3.03% (inactive),
O=C(COc1ccc(-c2ccccc2)cc1)NN=C1CCCC1,6.33% (inactive),
COc1cc(C#Cc2ccc3cc(CCCO)oc(=O)c3c2)cc(OC)c1,,0.651 µM (active)
O=C1NC(=O)C(CCc2ccccc2)(c2ccccc2)N1 (configuration not stated),-13.1% (inactive),
NNc1nc2c(Cl)cccc2s1,-14% (inactive),
CC(=O)c1nn(-c2ccc(OC(F)(F)F)cc2)nc1Nc1ccccc1,-15.7% (inactive),
COc1ccc(Cl)cc1C(=O)OCC(=O)NCc1cccs1,-0.547% (inactive),
COc1ccc(C(=O)Nc2ncc3c(n2)-c2ccccc2CC3)cc1,-21.1% (inactive),
CCCCn1c(N)c(N(CC(C)C)C(=O)c2cccc(S(=O)(=O)N3CCN(C(C)=O)CC3)c2)c(=O)[nH]c1=O,4.86% (inactive),
Cc1ccc2c(c1)NC(=O)[C@@]1(C)[C@@H](c3ccccc3)[C@H]3COc4ccc(Cl)cc4[C@@H]3N1C2=O,,25.9 µM (active)
COc1cc(Nc2nc(-c3ccc(OC)c(OC)c3)nc3ccccc23)cc(OC)c1,,5.8 µM (active)
Cc1ccc(C)c(NC2=NCC(=O)N2c2ccc3c(c2)OCCO3)c1,-1.47% (inactive),

SMILES,"activity change, negative = growth inhibition",Potency
CCn1c(SCc2ccccc2)nc2cc(OC)c(OC)cc2c1=O,-16% (inactive),
CCCCn1c(=O)c2oc3ccccc3c2n(CC(=O)Nc2ccccc2OC)c1=O,-0.588% (inactive),
CCn1ccnc1C[C@@H]1COc2ccccc2O1,-1.49% (inactive),
O=C(c1ccco1)N1CCC2(CC1)CCN(c1ncccn1)CC2,-25.7% (inactive),
Cc1cccc(C)c1N1C(=O)CN(Cc2ccccc2)C1=S,-6.5% (inactive),
O=S(=O)(NCCS(=O)(=O)N1CCN(c2ccccc2)CC1)c1ccc(Cl)cc1,-9.4% (inactive),
CCOC(=O)c1ccc(NC(=O)CSc2nc3c([nH]c4ccccc43)c(=O)n2C)cc1,,8.2 µM (active)
CC1CN(C(=O)CCC(=O)NCCCN2CCC(Cc3ccccc3)CC2)c2cc(Cl)ccc2O1 (configuration not stated),,20.6 µM (active)
O=C(CCc1ccccc1)NNC(=O)c1ccc(Br)cc1,24.8% (inactive),
CC(C)Nc1nnc(SC(C)C(=O)N(C)C2CCCCC2)s1 (configuration not stated),-9.32% (inactive),
Oc1ccccc1C=NC1CCCCC1N=Cc1ccccc1O (configuration not stated),-9.12% (inactive),
Cc1cc2c(cc1C)N(Cc1ccccc1)C1=NCCCN12,,13 µM (active)
Cn1ncc2c(N3CCCCC3)nc(NCCCO)nc21,-2.76% (inactive),
Cc1ccc(C(C)NC(=O)Cn2nc(C)c([N+](=O)[O-])c2C)cc1 (configuration not stated),-9.96% (inactive),
COCCN1C(=O)N[C@@H](c2ccccc2)C(C(=O)OC)=C1C,-14.8% (inactive),
O=C(CSc1ncnc2c1oc1ccccc12)NC1CCCC1,-20.3% (inactive),
COCCNC(=O)C1CCCN(Cc2ccccc2Cl)CC1 (configuration not stated),-11% (inactive),
C[C@H]1CN([C@@H](C)CO)C(=O)CCCn2cc(nn2)CO[C@@H]1CN(C)S(=O)(=O)c1ccc(-c2ccccc2)cc1,-26.9% (inactive),
O=C(NCCN1CCOCC1)c1cc(Sc2cccc(Cl)c2)nc2ccccc12,-34% (inactive),
Cc1ccc(OCC(=O)NCCCNC(=O)c2cccnc2)cc1C,-10.9% (inactive),
Cc1ccc(C)c(OCCC(=O)OCC(=O)N2CCN(c3ccccc3)CC2)c1,-28% (inactive),
COc1cccc(Nc2ncc3ncc(=O)n(C4CC4)c3n2)c1,,14.6 µM (active)
CCCCCCNC(=O)CSc1nccn1Cc1ccccc1,-26.6% (inactive),
C#Cc1cc(N2CCN(C(=O)c3ccoc3)CC2)n2nc(-c3cccc(Cl)c3)cc2n1,,7.31 µM (active)
O=C(O)C1CCCN1S(=O)(=O)c1ccc(Br)cc1 (configuration not stated),6.77% (inactive),
COc1ccc(-c2c(C#N)cnc(C)c2C)c(O)c1OC,19.2% (inactive),

SMILES,"activity change, negative = growth inhibition",Potency
Cc1ccc(C)c(Oc2c(C(F)(F)F)oc3c(CN4CCN(C)CC4)c(O)ccc3c2=O)c1,,23.1 µM (active)
Cc1nc(COc2cccc(Cl)c2)sc1C(=O)/C=C/N(C)C,-0.0849% (inactive),
O=C(O)c1ccc(Nc2nc(-c3ccccc3)c3cc(Br)ccc3n2)cc1,0.528% (inactive),
COC(=O)N/N=C/c1c[n+]([O-])c2ccccc2[n+]1[O-],-9.69% (inactive),
Cn1nccc1C(=O)NCC1CCC2(CCN(Cc3c(O)ccc4ccccc34)CC2)O1 (configuration not stated),-24.3% (inactive),
O=C(COCc1cc(-c2ccc3c(c2)OCO3)on1)N1CCN(c2cccc(Cl)c2)CC1,,inactive and 18.4 µM (active)
CCOC(=O)C1(C)CCCN(C(=O)c2ccc(N(C)C)cc2)C1 (configuration not stated),-27.8% (inactive),
CSc1n[nH]c(=S)n1N,-2.16% (inactive),
Cc1ccc(OCCNC(=O)CCNS(=O)(=O)c2ccc(Br)cc2)cc1,-29.3% (inactive),
Cn1c(C(=O)Nc2cccc(C(F)(F)F)c2)cc2c(=O)n3ccccc3nc21,,14.6 µM (active)
CCOc1ccc(C(CC(=O)O)n2cnnn2)cc1OC (configuration not stated),,inactive
CC1CC(=O)N(CC(=O)Nc2cccc(Cl)c2)c2ccccc2S1(=O)=O (configuration not stated),-20.5% (inactive),
COc1ccc(-c2nc(N)sc2C2(O)C(=O)Nc3c(Br)cc(F)cc32)cc1OC (configuration not stated),0.824% (inactive),
O=C(NCc1nnnn1-c1ccc(Cl)cc1)c1ccc2c(c1)OCO2,-14.2% (inactive),
O=C(NCCC1CCCCN1S(=O)(=O)c1ccc(Cl)cc1)C(=O)NCc1ccco1 (configuration not stated),,16.4 µM (active)
Cc1ccnc(NC(=O)c2ccc(Cl)c([N+](=O)[O-])c2)c1,-10.8% (inactive),
COc1cc(-c2cccnc2)cc2c1OCCN(C(=O)Cc1csc(C)n1)C2,11.9% (inactive),
O=C(O)CC/C(=N\NC(=O)c1ccc(F)cc1)c1ccc(Br)cc1,4.87% (inactive),
CCCc1cc(=O)oc2c(C)c(OCC(=O)Nc3ccccn3)ccc12,-26.1% (inactive),
COc1cc(NC(=O)CN2CCN(S(=O)(=O)c3ccc(Br)cc3)CC2)cc(OC)c1,-4.27% (inactive),
CCn1c(CSc2nc(C)cc(C)n2)nnc1SCC(N)=O,16% (inactive),
O=C(NCc1ccco1)/C(=C/c1cccc([N+](=O)[O-])c1)NC(=O)c1ccco1,12.8% (inactive),
COc1ccc(NC(=O)N2CCCC(c3nc(-c4ccc(F)cc4)no3)C2)cc1 (configuration not stated),-12.4% (inactive),
NC(=O)CSc1nnc(-c2cccc(S(=O)(=O)N3CCOCC3)c2)o1,-6.32% (inactive),
